Measurements taken from PubChem BioAssay (Tox21).
Records with an inconclusive call do not appear. Activity calls are given as the source filed them. Unless noted, the call rests on the fitted dose curve; in most records, active means well fitted curve in the direction sought with a large enough effect in the repeat runs; inconclusive means weak or mixed curves; inactive means no such curve, though single readings can be large; an effect the other way counts as inactive or inconclusive.

Experiments:
[1] = biological target: Nuclear receptor subfamily 1 group I member 3 (Homo sapiens) (UniProt Q14994); test: qHTS assay to identify small molecule agonists of the constitutive androstane receptor (CAR) signaling pathway (AID 1224839);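 further: HepG2 cells stably carrying human CAR and a CYP2B6 luciferase reporter; series mostly up to about 92 µM; nearly all actives have a fitted effect of over 15% in size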
Method in brief: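 Compounds tested at 15 concentrations on HepG2 cells stably harbouring hCAR and CYP2B6-2.2kb reporter constructs, co-treated with PK11195 (0.75 uM final), 24 h at 37 C; luminescent reporter signal quantified.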

[2] = qHTS assay to identify small molecule antagonists of the estrogen related receptor signaling pathway with the pleiotropic PPARgamma coactivator (PGC) from Tox21 10K library - cell viability counter screen (AID 1224840; active means well fitted cell-killing curve with a large enough effect in the repeat runs, not every such curve was filed as active; further: nearly all actives have a fitted effect of over 40% in size)
Method in brief: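 Cell viability is measured by CellTiter-Fluor fluorescence in PGC/ERR cells that receive compounds after a 6-hour attachment period and are then incubated 17.5 hours at 37 C.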

[3] = biological target: Thyrotropin receptor (Homo sapiens) (UniProt P16473); test: qHTS assay to identify small molecule agonists of the thyroid stimulating hormone receptor (TSHR) signaling pathway (AID 1224843; calls by dose curve; further: nearly all actives have a fitted effect of over 45% in size)
Method in brief: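 A cell-based cAMP HTRF format was run in TSHR-transfected HEK293 cells, 800 per well. Treatment: 30 min, room temperature. Detection: 1 h with labelled cAMP and anti-cAMP cryptate. Concentration-response over 15 points, three replicates.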

[4] = qHTS assay to identify small molecule agonists of the hypoxia (HIF-1) signaling pathway - cell viability counter screen (AID 1224844; calls by dose curve; further: nearly all actives have a fitted effect of over 50% in size)
Method in brief: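 Viability counter screen: HRE-bla ME-180 cells plated 5 hrs before compound addition, treated 17 hrs at 37C and 5% CO2, then CellTiter-Glo added after the FRET reporter read; luminescence after 30 min.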

[5] = qHTS assay to identify small molecule agonists of H2AX (AID 1224845; active means well fitted activation curve with a large enough effect in the signal ratio in the repeat runs, not every such curve was filed as active; the % refers to the signal ratio)
Method in brief: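 Phospho-H2AX Ser139 measured by HTRF (ex 320 nm; em 665 and 620 nm) after 24 hr antibody incubation. Compounds, 15 concentrations, 0.76% DMSO, were applied to CHO-K1 cells for 3hr at 37C before lysis.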

[6] = qHTS assay to identify small molecule agonists of the hypoxia (HIF-1) signaling pathway (AID 1224846; active means well fitted activation curve with a large enough effect in the signal ratio in the repeat runs, not every such curve was filed as active; the % refers to the signal ratio)
Method in brief: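 Agonist mode reporter screen. ME-180 cells stably expressing bla under HRE control received test compounds in DMSO for 17 hrs (37C, 5% CO2), and beta-lactamase activity was then detected with the CCF4-AM FRET substrate.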

[7] = qHTS assay to identify small molecule agonists of H2AX - cell viability counter screen (AID 1224847; calls by dose curve; further: top concentration of the series differs between compounds; nearly all actives have a fitted effect of over 30% in size)
Method in brief: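 Compounds tested at 15 concentrations were incubated 3 hr at 37C with wild-type CHO-K1 cells; cellular ATP-based luminescence (CellTiter-Glo) indicated viability.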

[8] = qHTS RealTime-Glo MT Cell Viability Assay in HepG2 cells - 24 hour (AID 1224867); further: nearly all actives have a fitted effect of over 50% in size
Method in brief: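 Cells + NanoLuc/prosubstrate dispensed (600 cells/well) → 5 h at 37 C/5% CO2 → compounds in DMSO transferred → 40 h incubation at 37 C, luminescence read at 0, 8, 16, 24, 32, 40 h.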

[9] = qHTS RealTime-Glo MT Cell Viability Assay in HEK293 cells - 32 hour (AID 1224868); further: top concentration of the series differs between compounds; nearly all actives have a fitted effect of over 50% in size
Method in brief: (§1)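 Tox21 10K qHTS, HEK293, 600 cells/well, RealTime-Glo reagent co-dispensed with cells; 5 h preincubation, compound by pintool, 37 C, luminescence at 0–40 h.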

[10] = A CellTox Green Cytotoxicity Assay to monitor cytotoxicity in HEK293 cells - 0 hour (AID 1224869); further: nearly all actives have a fitted effect of over 50% in size
Method in brief: (§2)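 Dead-cell fluorescence measured kinetically: asymmetric cyanine dye, HEK293, 600 cells/well, 5 h settle, 23 nL cpd/DMSO, 37 C, reads 0–40 h every 8 h.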

[11] = qHTS RealTime-Glo MT Cell Viability Assay in HepG2 cells - 40 hour (AID 1224870); further: nearly all actives have a fitted effect of over 50% in size
Method in brief: (§3)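 Real-time viability: cells seeded at 600 per well together with NanoLuc and cell-permeant prosubstrate, compounds added after 5 h incubation. Luminescence tracked at 0, 8, 16, 24, 32 and 40 h of exposure.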

[12] = A CellTox Green Cytotoxicity Assay to monitor cytotoxicity in HEK293 cells - 40 hour (AID 1224871); further: nearly all actives have a fitted effect of over 45% in size; further: potency means the concentration at half of the fitted maximal effect
Method in brief: as §2

[13] = qHTS RealTime-Glo MT Cell Viability Assay in HEK293 cells - 16 hour (AID 1224872)
Method in brief: as §1

[14] = qHTS RealTime-Glo MT Cell Viability Assay in HepG2 cells - 8 hour (AID 1224873); further: nearly all actives have a fitted effect of over 55% in size
Method in brief: as §3

[15] = qHTS RealTime-Glo MT Cell Viability Assay in HEK293 cells - 40 hour (AID 1224874); details: RealTime-Glo luminescence; max response: hits give low values; further: nearly all actives have a fitted effect of over 50% in size
Method in brief: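 600 HEK293 cells per well, dispensed already mixed with RealTime-Glo MT reagents. Compound dosing came 5 h later. The same wells were read for luminescence at 0, 8, 16, 24, 32 and 40 h of exposure at 37 C.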

[16] = A CellTox Green Cytotoxicity Assay to monitor cytotoxicity in HEK293 cells - 24 hour (AID 1224875); further: nearly all actives have a fitted effect of over 45% in size; further: potency means the concentration at half of the fitted maximal effect; on activity change: series mostly up to about 77 µM
Method in brief: as §2
On the % scale 0 is the no-effect control and ±100 the full control effect.

Nuclear receptor subfamily 1 group I member 3 (Homo sapiens), sequence (Q14994 whole entry, looked up): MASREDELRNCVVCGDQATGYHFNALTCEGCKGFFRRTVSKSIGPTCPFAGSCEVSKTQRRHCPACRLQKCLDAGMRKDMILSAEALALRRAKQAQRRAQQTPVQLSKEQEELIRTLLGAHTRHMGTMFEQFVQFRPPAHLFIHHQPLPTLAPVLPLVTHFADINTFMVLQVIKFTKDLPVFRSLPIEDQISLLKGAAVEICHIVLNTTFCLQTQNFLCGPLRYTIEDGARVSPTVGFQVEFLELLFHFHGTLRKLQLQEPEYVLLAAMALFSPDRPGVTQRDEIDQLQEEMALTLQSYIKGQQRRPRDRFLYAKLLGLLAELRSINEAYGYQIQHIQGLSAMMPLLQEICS
Thyrotropin receptor (Homo sapiens), sequence (P16473 whole entry, looked up): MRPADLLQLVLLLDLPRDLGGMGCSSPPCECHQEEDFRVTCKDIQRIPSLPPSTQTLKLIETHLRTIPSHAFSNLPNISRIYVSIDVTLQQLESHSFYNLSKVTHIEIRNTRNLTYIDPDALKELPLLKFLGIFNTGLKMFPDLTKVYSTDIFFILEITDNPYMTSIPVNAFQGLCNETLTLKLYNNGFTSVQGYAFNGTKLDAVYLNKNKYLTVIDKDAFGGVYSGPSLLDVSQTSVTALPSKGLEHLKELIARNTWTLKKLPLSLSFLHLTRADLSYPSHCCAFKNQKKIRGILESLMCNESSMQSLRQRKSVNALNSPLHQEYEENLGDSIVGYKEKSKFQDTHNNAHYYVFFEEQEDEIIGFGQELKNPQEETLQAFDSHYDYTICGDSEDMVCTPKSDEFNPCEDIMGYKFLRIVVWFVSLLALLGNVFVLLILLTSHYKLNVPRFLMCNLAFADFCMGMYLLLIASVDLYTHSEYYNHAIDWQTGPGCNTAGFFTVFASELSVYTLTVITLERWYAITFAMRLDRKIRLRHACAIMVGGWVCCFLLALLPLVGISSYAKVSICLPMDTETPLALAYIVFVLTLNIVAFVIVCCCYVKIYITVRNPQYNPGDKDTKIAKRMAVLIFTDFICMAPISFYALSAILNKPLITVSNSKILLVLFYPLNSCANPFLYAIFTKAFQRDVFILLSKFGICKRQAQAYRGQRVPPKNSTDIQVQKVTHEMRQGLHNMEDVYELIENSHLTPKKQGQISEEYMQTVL

CO[Si](CCCn1c(=O)n(CCC[Si](OC)(OC)OC)c(=O)n(CCC[Si](OC)(OC)OC)c1=O)(OC)OC
inactive: Potency [1] | outcome [2] | outcome [3] | outcome [4] | outcome [5] | outcome [6] | outcome [7] | outcome [8] | Potency [9] | Potency [10] | outcome [11] | Potency [12] | Potency [13] | outcome [14] | max response [15] 1.02% | Potency [16]

CN(C)C(C)(C)CO
inactive: Potency [1] | outcome [2] | outcome [3] | outcome [4] | outcome [5] | outcome [6] | outcome [7] | outcome [8] | Potency [9] | Potency [10] | outcome [11] | Potency [12] | Potency [13] | outcome [14] | max response [15] 1.89% | Potency [16]

CCOc1cccc(N)c1
inactive: Potency [1] | outcome [2] | outcome [3] | outcome [4] | outcome [5] | outcome [6] | outcome [7] | outcome [8] | Potency [9] | Potency [10] | outcome [11] | Potency [12] | Potency [13] | max response [15] 2.76% | Potency [16]

OC1OCCOC1O (centres undefined)
inactive: Potency [1] | outcome [2] | outcome [3] | outcome [4] | outcome [5] | outcome [6] | outcome [7] | outcome [8] | Potency [9] | Potency [10] | outcome [11] | Potency [12] | Potency [13] | outcome [14] | max response [15] 9.9% | Potency [16]

N[C@@H](CSCCCO)C(=O)O
inactive: activation [1] 0.0803% [at 19 µM] | viability change, negative = cytotoxic [2] -0.0206% [at 19 µM] | activation [3] 0.239% [at 19 µM] | activity change, negative = cytotoxicity [4] 0.058% [at 15.8 µM] | activation (H2AX phosphorylation) [5] 1.1% [at 31.6 µM] | activation [6] -1.56% [at 15.8 µM] | activity change, negative = cytotoxicity [7] -1.29% [at 31.6 µM] | activity change, negative = cytotoxicity [8] 1.24% [at 15.8 µM] | activity change, negative = cytotoxic [9] 3.39% [at 15.8 µM] | cytotoxicity [10] -3.9% [at 15.8 µM] | activity change, negative = cytotoxic [11] 1.41% [at 15.8 µM] | cytotoxicity increase [12] -5.88% [at 15.8 µM] | activity change, negative = cytotoxicity [13] 2.66% [at 15.8 µM] | viability change, negative = cytotoxic [14] 1.95% [at 15.8 µM] | max response [15] 2.4% | activity change [16] 1.71% [at 15.8 µM, hits give high values]

CC(=O)C1C(=O)C=C(C)OC1=O (centres undefined)
inactive: Potency [1] | outcome [2] | outcome [3] | outcome [4] | outcome [5] | outcome [6] | outcome [7] | outcome [8] | Potency [9] | Potency [10] | outcome [11] | Potency [12] | Potency [13] | outcome [14] | max response [15] 1.99% | Potency [16]

CCCC(=O)OC/C=C(\C)CCC=C(C)C
active: Potency [12] 49 µM | Potency [16] 54.9 µM
inactive: Potency [1] | outcome [2] | outcome [3] | outcome [4] | outcome [5] | outcome [6] | outcome [7] | outcome [8] | Potency [9] | Potency [10] | outcome [11] | Potency [13] | outcome [14] | max response [15] 10.7%

CC(C)Cn1cnc2c1c(=O)n(C)c(=O)n2C
inactive: Potency [1] | outcome [2] | outcome [3] | outcome [4] | outcome [5] | outcome [6] | outcome [7] | outcome [8] | Potency [9] | Potency [10] | outcome [11] | Potency [12] | Potency [13] | outcome [14] | max response [15] 2.8% | Potency [16]

CNCCS(=O)(=O)O
inactive: Potency [1] | outcome [2] | outcome [3] | outcome [4] | outcome [5] | outcome [6] | outcome [7] | outcome [8] | Potency [9] | Potency [10] | outcome [11] | Potency [12] | Potency [13] | outcome [14] | max response [15] 4.21% | Potency [16]

CCOc1ccccc1OCC1CNCCO1 (centres undefined)
inactive: Potency [1] | outcome [2] | outcome [3] | outcome [4] | outcome [5] | outcome [6] | outcome [7] | outcome [8] | Potency [9] | Potency [10] | outcome [11] | Potency [12] | Potency [13] | outcome [14] | max response [15] 2.19% | Potency [16]

CCCCOC(=O)C(C)O (centres undefined)
inactive: Potency [1] | outcome [2] | outcome [3] | outcome [4] | outcome [5] | outcome [6] | outcome [7] | outcome [8] | Potency [9] | Potency [10] | outcome [11] | Potency [12] | Potency [13] | outcome [14] | max response [15] 11.1% | Potency [16]

OCC1(CO)COCOC1
inactive: Potency [1] | outcome [2] | outcome [3] | outcome [4] | outcome [5] | outcome [6] | outcome [7] | outcome [8] | Potency [9] | Potency [10] | outcome [11] | Potency [12] | Potency [13] | outcome [14] | max response [15] -1.51% | Potency [16]

CN1C[C@@H]2C[C@H]1CN2c1cc2c(cc1F)c(=O)c(C(=O)O)cn2C1CC1
inactive: activation [1] -4.55% [at 19 µM] | viability change, negative = cytotoxic [2] 6.5% [at 19 µM] | activation [3] 1.11% [at 19 µM] | activity change, negative = cytotoxicity [4] 12.6% [at 15.8 µM] | activation (H2AX phosphorylation) [5] -0.432% [at 31.6 µM] | activation [6] -0.622% [at 15.8 µM] | activity change, negative = cytotoxicity [7] 4.25% [at 31.6 µM] | activity change, negative = cytotoxicity [8] 5.55% [at 15.8 µM] | activity change, negative = cytotoxic [9] 9.47% [at 15.8 µM] | cytotoxicity [10] -0.324% [at 15.8 µM] | activity change, negative = cytotoxic [11] 1.94% [at 15.8 µM] | cytotoxicity increase [12] -7.03% [at 15.8 µM] | activity change, negative = cytotoxicity [13] 1.79% [at 15.8 µM] | viability change, negative = cytotoxic [14] 8.97% [at 15.8 µM] | max response [15] 11.1% | activity change [16] -6.09% [at 15.8 µM, hits give high values]

O=NN(CCCl)C(=O)NC1CCCCC1
inactive: Potency [1] | outcome [2] | outcome [3] | outcome [4] | outcome [5] | outcome [6] | outcome [7] | outcome [8] | Potency [9] | Potency [10] | outcome [11] | Potency [12] | Potency [13] | outcome [14] | max response [15] 1.88% | Potency [16]

CC1(C)Oc2ccc(C#N)cc2[C@@H](N2CCCC2=O)[C@@H]1O
inactive: Potency [1] | outcome [2] | outcome [3] | outcome [4] | outcome [5] | outcome [6] | outcome [7] | outcome [8] | Potency [9] | Potency [10] | outcome [11] | Potency [12] | Potency [13] | outcome [14] | max response [15] 2.51% | Potency [16]
